Assay results taken from PubChem BioAssay (EPA / NIEHS).
Several values for one entry are separate records, joined by “and”; a condition that tells them apart may be missing. Equal values may be shown once. The source holds several records for some structures; these can differ, active in one and inactive in another. Activity calls are given as the source filed them. Rule for the calls: active = hit-call score of the fitted dose curve at least 0.9, where 1 is the maximum; inactive = score below 0.9.

Each molecule was assayed on solute carrier (SLCO1B1), SLCO1B1 (gene 10599) (assay: LTEA_HepaRG_SLCO1B1: Life Technologies and Expression Analysis (LTEA) Assay for solute carrier (SLCO1B1) using HepaRG (AID 2283530)). Settings: mRNA level, 48 h; actives raise or lower the signal.
Experimental: LTEA_HepaRG is a cell based, multiplexed-readout assay that uses HepaRG, a human liver cell line, with measurements taken at 48 hours after chemical dosing on a 96-well plate.LTEA_HepaRG_SLCO1B1 is one of 102 assay component(s) measured in the LTEA HepaRG cell culture assay. It is a marker of NR mediated transport.Data from the assay component LTEA_HepaRG_SLCO1B1 was analyzed into 1 endpoint. This assay endpoint, LTEA_HepaRG_SLCO1B1, was analyzed with bidirectional fitting relative to DMSO as the negative control and baseline of activity. Using a type of inducible reporter, measures of mRNA induction for gain or loss-of-signal activity can be used to understand regulation of transcription factor activity. To generalize the intended target to other relatable targets, this assay endpoint is annotated to the transporter intended target family, where the subfamily is organic anion transporter.
A total of 1060 chemcials from the ToxCast library were tested in eight-point concentration-response experiments. Cell culture and cytotoxicity assays were conducted at Thermo Fisher Scientific's Custom Services facility (Madison, WI). A single lot of human HepaRG cells (Thermo Fisher Scientific, Frederick, MD) was used for the cell culture experiments. 96-well format collagen type I coated plates of human HepaRG cells were prepared using established methods. Briefly, cryopreserved HepaRG cells were thawed, plated at a density of approximately 100,000 cells/well in HepaRG Thaw, Plate, and General Purpose media (HPRG770, Thermo Fisher Scientific), and incubated for 48 hours. 0.5% DMSO was selected as vehicle control to balance the requisite need of DMSO in HepaRG cultures to maintain differentiation (for example, baseline metabolism, proportions of hepatocytes vs. cholangiocytes), while enabling further hepatic receptor pathway activation (for example, PXR and CAR) in response to chemical exposure. 48 hours after plating, the culture medium was replaced with HepaRG Serum-Free Incudtion Media. Cells were exposed to each test chemical in duplicate and maintained in CO2 incubators for another 48 hours. Chemical plates were thawed to room temperature and 200x concentrations of treatment groups were prepared. 8-point conentration-reponse curves were made with the highest exposure at 100 uM, followed by half-log dilutions, all in 0.5% DMSO. Each test plate contained variouse controls, induction positive controls (1mM phenobarbital), cytotoxicity positive controls ([…] aflatoxin B1), vehicle controls (0.5% DMSO), and total lysis controls (0.5% DMSO). Cell morphology images were taken using an Essen IncuCyte FLR automated microscope, with six 96-well plates imaged in about 24 minutes. Images were captured and exported and JPEG files. Spent culture media was transfered to black-well plates for the LDH assay, and remaining media was sorted at -80 C for later use. Cells were treated with RLT buffer and frozen until shipped for gene expression analysis. Total RNA was isolated from the cell suspension in 75 uL of Buffer RLT (Qiagen, Germantown, MD 20874) by Quintiles/Expression Analysis (Durham, NC) using a custom isolation procedure. Total RNA from each plate well was transferred to a preamplification plate. Fluidigm's 96.96 Dynamic ArrayTM (Fluidigm, Amsterdam, the Netherlands) technology was used for gene expression analyses by quantitative reverse transcription polymerase chain reaction (qRT-PCR, performed by Quintiles/Expression Analysis, Durham, NC)89. Standard TaqManTM Assays (Applied Biosystems/ThermoFisher Scientific, Foster City, CA) were used to assess the expression of 93 genes selected based on their selectivity and sensitivity to important hepatic receptors known to be modulated by environmental chemicals; importance in human hepatocyte functionality; and hepatotoxicity. […]

SMILES	outcome	AC50
CC(C)N(C(=O)COc1nnc(C(F)(F)F)s1)c1ccc(F)cc1	inactive	–
COP(=S)(OC)Oc1ccc(SC)c(C)c1	inactive	–
CCOCN(C(=O)CCl)c1c(C)cccc1CC	–	81.3 µM (active)
Clc1ccccc1-c1nnc(-c2ccccc2Cl)nn1	inactive	–
CCCN(CCC)c1c([N+](=O)[O-])cc(C(F)(F)F)cc1[N+](=O)[O-]	inactive	–
CCOC1Oc2ccc(OS(C)(=O)=O)cc2C1(C)C (stereo not given)	–	73.6 µM (active)
CCN(CC)C(=O)SCc1ccc(Cl)cc1	inactive	–
CCCN(CCOc1c(Cl)cc(Cl)cc1Cl)C(=O)n1ccnc1	–	64.2 µM (active)
C[C@H]1[C@H](c2ccc(Cl)cc2)SC(=O)N1C(=O)NC1CCCCC1	–	60.7 µM (active)
O=C(O)CCCOc1ccc(Cl)cc1Cl	inactive	–
ClC1C(Cl)C(Cl)C(Cl)C(Cl)C1Cl (stereo not given)	inactive	–
Cc1[nH]c(=O)n(C(C)(C)C)c(=O)c1Cl	inactive	–
CC[C@H](C)[C@H]1O[C@]2(C=C[C@@H]1C)C[C@@H]1C[C@@H](C/C=C(\C)[C@@H](O[C@H]3C[C@H](OC)[C@@H](O[C@H]4C[C@H](OC)[C@@H](O)[C@H](C)O4)[C@H](C)O3)[C@@H](C)/C=C/C=C3\CO[C@@H]4[C@H](O)C(C)=C[C@@H](C(=O)O1)[C@]34O)O2 (tested in a mixture with another compound)	–	15.2 µM (active)
N#Cc1c(Cl)c(Cl)c(Cl)c(C#N)c1Cl	inactive	–
CCC(C)(NC(=O)c1cc(Cl)c(C)c(Cl)c1)C(=O)CCl (stereo not given)	–	75.8 µM (active)
O=S(=O)(O)C(F)(F)C(F)(F)C(F)(F)C(F)(F)C(F)(F)C(F)(F)C(F)(F)C(F)(F)F	inactive	93.1 µM (active) and 79 µM (active) and 77.6 µM (active)
O=C(O)C(F)(F)C(F)(F)C(F)(F)C(F)(F)C(F)(F)C(F)(F)C(F)(F)F	inactive	–
O=C(NC(=O)c1c(F)cccc1F)Nc1ccc(OC(F)(F)C(F)OC(F)(F)F)c(Cl)c1 (stereo not given)	inactive	–
COc1nn(CSP(=S)(OC)OC)c(=O)s1	inactive	–

SMILES	outcome	AC50
CNC(=O)/C=C(\C)OP(=O)(OC)OC	inactive	–
CN1CSC(=S)N(C)C1	inactive	–
CNC(=O)Oc1cccc(N=CN(C)C)c1	inactive	–
CCC(C)Nc1c([N+](=O)[O-])cc(C(C)(C)C)cc1[N+](=O)[O-] (stereo not given)	inactive	–
COP(=S)(OC)Oc1ccc([N+](=O)[O-])cc1	inactive	–
CC(C)(C)C(O)/C(=C\c1ccc(Cl)cc1Cl)n1cncn1 (stereo not given)	–	69 µM (active)
CC(C)(C)C(O)C(Oc1ccc(Cl)cc1)n1cncn1 (stereo not given)	inactive	–
CCc1ccc(C(=O)NN(C(=O)c2cc(C)cc(C)c2)C(C)(C)C)cc1	inactive	–
O=C(Nc1ccccc1)Nc1cnns1	–	74.2 µM (active)
Oc1ccc(Cl)cc1Cc1ccccc1	inactive	81.5 µM (active)
O=[N+]([O-])/N=C1\NCCN1Cc1ccc(Cl)nc1	–	50 µM (active)
O=C(O)COc1ccc(Cl)cc1Cl	inactive	–
COP(=O)(OC)OC=C(Cl)Cl	inactive	–
Oc1cc(Cl)ccc1Oc1ccc(Cl)cc1Cl	inactive	–
CC(C)OC(=O)Nc1cccc(Cl)c1	inactive	–
CC1(C)C(C=C(Cl)Cl)C1C(=O)OC(C#N)c1ccc(F)c(Oc2ccccc2)c1 (stereo not given)	inactive	–
CCC(C)(C)C(=O)OC1=C(c2ccc(Cl)cc2Cl)C(=O)OC12CCCCC2	inactive	–
CC1(c2ccc(Oc3ccccc3)cc2)OC(=O)N(Nc2ccccc2)C1=O (stereo not given)	–	30.6 µM (active)
CNC(=O)Oc1ccccc1OC(C)C	inactive	–
